Measurements from PubChem BioAssay (NCATS).
Records with an inconclusive call do not appear. A number with no mark means an inactive call. The call rests on the fitted dose curve; in most records, active means well fitted curve in either direction with a large enough effect (not every such curve was filed as active); inconclusive means small, poorly fitted or top-dose-only effect, or another doubt; inactive means flat fitted curve, though single readings scatter.

Columns and labels:
[1] = NFAT Signaling Pathway (AID 444); details: Jurkat NFAT-bla M1, carbachol, beta-lactamase ratio, 5 h; at 17.2 µM (top of the series) unless noted;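 further: carbachol stimulus at about its EC50 of 1 µM final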
Method in brief: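 Read-out: CCF4 FRET ratio (460 nm/530 nm) after 1 h RT dye loading, used for %activity and AC50 from titration series. Cells: Jurkat NFAT-β-lactamase/M1 line, treated with compound plus 1 uM carbachol for 5 h, 37 °C.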

[2] = Stat Signaling Pathway (AID 446); details: ME-180 (cervical carcinoma) SIE beta-lactamase reporter, IL-6 stimulated, 5 h; at 17.2 µM (top of the series) unless noted;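 further: ME-180 cervical cancer cells given 40 pM IL-6 alongside compound; SIE-controlled beta-lactamase reporter measured as 460/530 nm FRET emission ratio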
Method in brief: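 Normalization used AC90 stimulation (300 pM IL-6) and AC90 inhibition (125 nM pan-JAK inhibitor at 40 pM IL-6). The underlying signal is SIE-driven beta-lactamase in ME-180 cells after 5 h IL-6 exposure with compound.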
On the % scale 0 is the no-effect control and ±100 the full control effect.

## COCCOC(=O)c1c(C)oc2ccc(OC(=O)COc3c(F)c(F)c(F)c(F)c3F)cc12
[1]
  activity change, negative = inhibition: -2.9%
[2]
  activity, negative = inhibition: 1.17%
